Assay [1] can be described thus: Primary qHTS for inhibitors of nuclear receptor binding SET domain protein 2 (NSD2) in an isogenic RCH-ACV NSD2 p.E1099K mutant (9B) (AID 1645876; further: nearly all actives have a fitted effect of over 70% in size; further: potency means the concentration at half of the fitted maximal effect). (In general: Quantitative high-throughput screening tests each substance at several concentrations.)
The nature of assay [2]: Primary qHTS for inhibitors of nuclear receptor binding SET domain protein 2 (NSD2) in an RCH-ACV wild type WT cells (2C) (AID 1645877). Further: nearly all actives have a fitted effect of over 70% in size. Further: potency means the concentration at half of the fitted maximal effect.
Assay [3] deals with Glutathione peroxidase 1 (Homo sapiens) (UniProt P07203). The assay is described as follows: Primary qHTS Assay for Inhibitors of Recombinant Selenoprotein Glutathione Peroxidase 1 (GPX1) (AID 1845191). Further: nearly all actives have a fitted effect of over 65% in size. Summed up:
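NADPH consumption tracked by fluorescence at 340/450 nm between t=0 and t=15 min, room temperature. Final mix: 10 nM GPX1, 100 nM glutathione reductase, 1 mM GSH, 0.5 mM NADPH, 0.5 mM cumene hydroperoxide, 0.01% BSA; 30 min compound–enzyme preincubation.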

In assay [4] the target is Phospholipid hydroperoxide glutathione peroxidase GPX4 (Homo sapiens) (UniProt P36969). The assay is described as follows: Primary qHTS Assay for Inhibitors of Recombinant Selenoprotein Glutathione Peroxidase 4 (GPX4) (AID 1845192). Further: nearly all actives have a fitted effect of over 65% in size. A digest of the protocol: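 NADPH consumption followed by fluorescence at 340/450 nm, t=0 and after 15 min at room temperature. Reaction started with cumene hydroperoxide (0.5 mM final) after 30 min compound–GPX4 preincubation; final 200 nM GPX4, 100 nM GR, 1 mM GSH, 0.5 mM NADPH.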

Assay [5] in a line: qHTS drug screen for cell cycle checkpoint inhibitors in PARPi-resistant BRCA-mutant ovarian cancer cell lines. (AID 1963452; calls by dose curve; further: potency means the concentration at half of the fitted maximal effect). The conditions noted are these: PEO1/OlaR viability, CellTiter-Glo luminescence, 96 h; for Z-AUC: stronger effect = lower value. Summed up:
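PEO1, PEO4 and PEO1/OlaR ovarian cancer cells, 600 per well, exposed 96 h at 37C to a dilution series. Viability read by CellTiter-Glo luminescence, normalized to DMSO and empty wells; activity summarized as Z-AUC.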

A short description of assay [6]: NCATS anti-infectives library activity on HEK293 viability as a counter-qHTS vs the C. elegans viability qHTS (AID 1745854).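 Further: HEK293 cells exposed to compounds for 24 hr before the viability read; on the % scale 0 is the no-effect control and ±100 the full control effect.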 A digest of the protocol: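 Compound titrations (final up to 41.7 uM) were incubated with HEK293 cells for 24 hr at 37C under 5% CO2. Viable cells were quantified with CellTiter-Glo after 10 min at ambient temperature.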
Assay [7] can be described thus: NCATS anti-infectives library activity on the primary C. elegans qHTS viability assay (AID 1745855; calls by dose curve). Summed up: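 Titration-based screen in worms: eggs hatched overnight in M9, L1 larvae fed TOP10 capsules in S medium with compound, incubated 21 °C for 7 days; fluorescent objects gated by size and intensity at days 0, 3 and 7.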
Setting [8] is: measured here: PEO1 parental Z-AUC.

Inconclusive results are not listed. Activity calls are given as the source filed them. Unless noted, the call rests on the fitted dose curve; in most records, active means well fitted curve in the direction sought with a large enough effect; inconclusive means small, poorly fitted or top-dose-only effect, or another doubt; inactive means no such curve, though single readings can be large; an effect the other way counts as inactive or inconclusive.

Glutathione peroxidase 1 (Homo sapiens), sequence (P07203 whole entry, looked up): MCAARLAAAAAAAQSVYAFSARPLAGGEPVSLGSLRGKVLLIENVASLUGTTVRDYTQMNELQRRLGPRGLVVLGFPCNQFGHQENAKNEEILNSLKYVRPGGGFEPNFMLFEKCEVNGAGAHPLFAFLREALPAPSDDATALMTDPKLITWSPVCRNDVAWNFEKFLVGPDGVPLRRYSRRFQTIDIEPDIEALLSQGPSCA
Phospholipid hydroperoxide glutathione peroxidase GPX4 (Homo sapiens), sequence (P36969 whole entry, looked up): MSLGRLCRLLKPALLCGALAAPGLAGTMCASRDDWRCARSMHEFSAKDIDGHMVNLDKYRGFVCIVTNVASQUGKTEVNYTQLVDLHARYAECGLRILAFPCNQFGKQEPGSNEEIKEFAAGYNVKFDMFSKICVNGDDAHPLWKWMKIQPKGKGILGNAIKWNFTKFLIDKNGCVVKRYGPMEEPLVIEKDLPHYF

With `CO[C@H]1C[C@@H]2CC[C@@H](C)[C@@](O)(O2)C(=O)C(=O)N2CCCC[C@H]2C(=O)O[C@H]([C@H](C)C[C@@H]2CC[C@@H](OCCO)[C@H](OC)C2)CC(=O)[C@H](C)/C=C(/C)[C@@H](O)[C@@H](OC)C(=O)[C@H](C)C[C@H](C)/C=C\C=CC=C1C`, the figures for the Potency in assay [1] and in assay [2] were 0.118 µM (active) and 0.0742 µM (active), respectively. Besides, the Potency result in assay [3] is “inactive”.

As for `CCN1/C(=C/C(C)=O)Sc2ccc(OC(C)=O)cc21`, the Potency in assay [1] is 16.4 µM (active); in assay [2], 20.6 µM (active). For the same compound, the Potency entry in assay [3] was “inactive”.

With `Cc1cc(C(=O)Nc2nc3cccc(Cl)c3n2C2CCCCN(C(=O)/C=C/CN(C)C)C2)ccn1` (configuration not stated), the Potency in assay [1] and in assay [2] was 6.51 µM (active) throughout. In addition, the Potency result in assay [3] is “inactive”.

With `COc1ccccc1C(=O)Nc1cc2c(cc1N1CCNC[C@H]1C)n(C)c(=O)n2C`, the Potency in assay [1] is 20.9 µM (active); in assay [2] it was 18.6 µM (active). Further, the Potency result in assay [3] and in assay [4] was “inactive” each time. For the same compound, the Z-AUC in assay [5] is -0.6 (inactive); in assay [5] (setting [8]), -0.159; in assay [5] (measured here: PEO4 Z-AUC) it was 0.121.

In the case of `CCNCCc1ccc(CN(CC)c2cc(OC)ccc2[C@@H]2CCc3cc(O)ccc3C2)cc1`, the values for the Potency in assay [1] and in assay [2] were 6.61 µM (active) and 7.42 µM (active), respectively. Besides, the Potency entry in assay [3] and in assay [4] was “inactive” in each case. Besides, the results for the Z-AUC in assay [5], in assay [5] (setting [8]) and in assay [5] (measured here: PEO4 Z-AUC) were -0.771 (inactive), -0.865 and -1.44, respectively.

As to `N#Cc1cccnc1N1CCN(C(=O)c2cccc(Cc3n[nH]c(=O)c4ccccc34)c2)CC1`, the Potency in assay [1] is 0.0332 µM (active); in assay [2] it was 0.0209 µM (active). Moreover, the Potency entry in assay [3] and in assay [4] was “inactive” throughout.

On to `C=C1[C@H](OC(=O)/C=C(\C)CC)C[C@@H](C(C)C)[C@@H]2[C@H]([C@@H](C)OC(C)=O)C(=O)C[C@@H]12`, for which the Potency result in assay [1], in assay [2], in assay [3] and in assay [4] was “inactive” each time. Also, the figures for the Z-AUC in assay [5], in assay [5] (setting [8]) and in assay [5] (measured here: PEO4 Z-AUC) were 1.28 (inactive), 0.917 and 1.09, respectively.

With `CC[C@H](NC(=O)[C@H](C)NC)C(=O)N1C[C@@H](O)C[C@H]1Cc1c(-c2[nH]c3cc(F)ccc3c2C[C@@H]2C[C@H](O)CN2C(=O)[C@H](CC)NC(=O)[C@H](C)NC)[nH]c2cc(F)ccc12`, the Potency in assay [1] was 5.25 µM (active); in assay [2], 18.6 µM (active). The compound was classed as inactive in assay [6].

For `CCOC(=O)CCNc1cc(N2CCc3ccccc3CC2)nc(-c2ccccn2)n1`, the Potency in assay [1] was 2.35 µM (active); in assay [2], 2.63 µM (active). For the same compound, the Potency result in assay [3] and in assay [4] was “inactive” throughout. Moreover, the Z-AUC was 0.71 (inactive) in assay [5], 0.271 in assay [5] (setting [8]) and -0.212 in assay [5] (measured here: PEO4 Z-AUC).

Take `NC(=O)c1ccc2nc(-c3ccc(C4(N)CCC4)cc3)c(-c3ccccc3)n2n1`: the Potency was 0.296 µM (active) in assay [1] and 0.332 µM (active) in assay [2]. For the same compound, the Potency result in assay [3] and in assay [4] was “inactive” each time. In addition, the figures for the Z-AUC in assay [5], in assay [5] (setting [8]) and in assay [5] (measured here: PEO4 Z-AUC) were -0.331 (inactive), -0.179 and 0.0521, respectively.

As for `Nc1ccc(F)cc1NC(=O)c1ccc(CNC(=O)/C=C/c2cccnc2)cc1`, the Potency in assay [1] is 1.05 µM (active); in assay [2], 1.18 µM (active). Moreover, the compound was classed as inactive in assay [6]. The Potency result in assay [7] and in assay [4] was “inactive” each time. Moreover, the Z-AUC in assay [5] is -1.13 (inactive); in assay [5] (setting [8]) it was -0.9; in assay [5] (measured here: PEO4 Z-AUC), -0.779.

`C/C=C/C[C@@H](C)C(=O)[C@H]1C(=O)N[C@@H](C(C)C)C(=O)N(C)CC(=O)N(C)[C@@H](CC(C)C)C(=O)N[C@@H](C(C)C)C(=O)N(C)[C@@H](CC(C)C)C(=O)N[C@@H](C)C(=O)N[C@H](C)C(=O)N(C)[C@@H](CC(C)C)C(=O)N(C)[C@@H](CC(C)C)C(=O)N(C)[C@@H](C(C)C)C(=O)N1C`: the Potency result in assay [1], in assay [2], in assay [3] and in assay [4] was “inactive” throughout. Also, the Z-AUC in assay [5] is -0.152 (inactive); in assay [5] (setting [8]), -0.111; in assay [5] (measured here: PEO4 Z-AUC), 0.176.

`COc1ccc2c(c1)[C@]1(C[C@H]1c1ccc3c(/C=C/c4ccc(CN5C[C@@H](C)O[C@@H](C)C5)cc4)n[nH]c3c1)C(=O)N2`: the Potency in assay [1] was 1.32 µM (active); in assay [2], 0.0295 µM (active). The Potency entry in assay [3] and in assay [4] was “inactive” throughout. Besides, the Z-AUC in assay [5] was 0.356 (inactive); in assay [5] (setting [8]), -0.0342; in assay [5] (measured here: PEO4 Z-AUC), -0.785.

`c1ccc2c(-c3cnn4cc(-c5ccc(OCCN6CCOCC6)cc5)cnc34)ccnc2c1`: the Potency was 3.62 µM (active) in assay [1] and 3.23 µM (active) in assay [2]. Moreover, the Potency result in assay [3] and in assay [4] was “inactive” each time. Further, the Z-AUC in assay [5] is -1.41 (inactive); in assay [5] (setting [8]) it was -1.08; in assay [5] (measured here: PEO4 Z-AUC) it was -0.99.

For the compound `C[C@]1(C(=O)N(CCCC(=O)O)Cc2cccc(Cl)c2)CCN1C(=O)c1csc2ccccc12`, the Potency result in assay [1], in assay [2], in assay [3] and in assay [4] was “inactive” in each case. For the same compound, the figures for the Z-AUC in assay [5], in assay [5] (setting [8]) and in assay [5] (measured here: PEO4 Z-AUC) were 0.897 (inactive), 0.571 and 0.835, respectively.

`Cc1ccc(Nc2nnc(Cc3ccncc3)c3ccccc23)cc1Br`: the Potency in assay [1] is 14.8 µM (active); in assay [2], 13.2 µM (active). The Potency result in assay [3] and in assay [4] was “inactive” in each case. In addition, the results for the Z-AUC in assay [5], in assay [5] (setting [8]) and in assay [5] (measured here: PEO4 Z-AUC) were 0.372 (inactive), 0.414 and -0.215, respectively.

Turning to `COc1ccc(/C=C\c2cc(OC)c(OC)c(OC)c2)cc1O`, the Potency is 0.0105 µM (active) in assay [1], 0.0093 µM (active) in assay [2] and 0.0078 µM (active) in assay [5]. The Potency entry in assay [3] and in assay [4] was “inactive” each time. Besides, the results for the Z-AUC in assay [5] (setting [8]) and in assay [5] (measured here: PEO4 Z-AUC) were -1.52 and -1.81, respectively.

Take `COc1cc(OC)cc(N2CCN(C(=O)Nc3nc4cc(F)ccc4nc3OC)CC2)c1`: the figures for the Potency in assay [1] and in assay [2] were 20.9 µM (active) and 26.3 µM (active), respectively. The Potency entry in assay [3] and in assay [4] was “inactive” each time. The Z-AUC in assay [5] was -0.785 (inactive); in assay [5] (setting [8]) it was -0.317; in assay [5] (measured here: PEO4 Z-AUC) it was 0.136.

With `C/C=C/C/C=C/CCC(=O)[C@H]1O[C@H]1C(N)=O`, the Potency in assay [1] is 11.8 µM (active); in assay [2], 13.2 µM (active). Besides, the Potency entry in assay [3] and in assay [4] was “inactive” each time.

Values taken from PubChem BioAssay (NCATS).
